# From PubChem BioAssay (NCATS)
# Unmarked numbers belong to inactive results. How the calls were made is not given here.
# Test system: HIV-1 nucleocapsid protein NCp7 (binding to TG oligonucleotide)
# Experiment: HIV Nucleocapsid (AID 346);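 further: potency is for inhibitors that block NC binding and lower polarization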
# Details: HIV-1 NC / fluorescein-TGTGTGTG probe, fluorescence polarization
# Outline: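 HIV-1 NC (100 nM) binding to fluorescein-labelled ssDNA TG4xF (10 nM) in Hepes pH 7.5, 250mM NaCl, 1uM ZnCl2, TCEP and 2-mercaptoethanol; compounds pin-transferred, 1 hr room temperature, fluorescence polarization read on CCD imager.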
# Potency means the concentration at half of the fitted maximal effect.
row,SMILES,Potency [µM]
1,COc1ccc2[nH]cc(CCNc3ncncc3-c3ccoc3)c2c1,> 20
2,FC(F)(F)c1ccccc1-c1nc(NCCN2CCOCC2)c2ccccc2n1,> 20
3,CC(C)NC(=O)N1CCCC2(CCN(C(=O)c3csnn3)CC2)C1,> 20
4,COc1ccc(C(=O)N2CCC3(CC2)CCN(C(c2ccccc2)c2ccccc2)CC3)cc1,> 20
5,c1ccc(Nc2cc(-c3ccoc3)ncn2)cc1,> 20
6,CCNc1ncc2ncc(=O)n(CCc3ccccc3)c2n1,> 20
7,COc1cccc(-c2nccc(NCCc3c[nH]c4ccc(OC)cc34)n2)c1,> 20
8,COCC(=O)N1CCC2(CC1)CN(C(=O)Nc1cccc(F)c1)C2,> 20
9,O=C(c1ccncc1)N1CCC2(CC1)CN(c1ccccn1)C2,> 20
10,O=C(Oc1ccccc1)N1CCC2(CC1)CCN(c1ccccn1)CC2,> 20
11,CC(C)NC(=O)N1CC[C@@]2(CCCN(C(=O)c3cccn3C)C2)C1,> 20
12,Cn1cccc1C(=O)N1CCC2(CCCN(Cc3ccccc3)C2)CC1,> 20
13,Cc1noc(C)c1C(=O)N1CCC2(CCN(C(=O)Nc3ccccc3)CC2)CC1,> 20
14,CN1CCN(c2ncc3nc(-c4cc(F)cc(F)c4)c(=O)n(C)c3n2)CC1,> 20
15,COc1ccccc1-c1cncnc1NCc1ccccc1,> 20
16,Cc1cnc(CNc2ccnc(-c3cccc(NS(C)(=O)=O)c3)n2)cn1,> 20
